Data taken from the supplement of paper PMC6522484.
± gives the standard deviation of the averaged measurements.

Legend:
DLD1 [1] = assay: cell viability (CellTiter-Glo) relative to plate median (fraction of plate median); higher = more viable cells; details: 5 µM; treatment time 24 h; reporter: 7TFP
Summary of the method: (§1)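 Normalisation used webcellHTS2 in additive mode without log transformation, scaling each well's luminescence to the plate median. The luminescence was firefly luciferase or CellTiterGlo, read on a Tecan F500 from parallel plates of colorectal cancer cells stably transduced with lentiviral TCF/Wnt firefly luciferase reporters. Those cells had been given library compounds at a final 5 µM for 24 h, and two independent replicates were averaged.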

HCT116 = assay: as above; details: 5 µM; treatment time 24 h; reporter: TCF4/Wnt
Summary of the method: as §1

SW480 [2] = assay: as above; details: 5 µM; treatment time 24 h; reporter: 7TFP
Summary of the method: as §1

DLD1 [3] = assay: TCF/Wnt firefly luciferase reporter signal relative to plate median (fraction of plate median); higher = higher Wnt reporter signal; details: 5 µM; treatment time 24 h; reporter: 7TFP
Summary of the method: as §1

SW480 [4] = assay: as above; details: 5 µM; treatment time 24 h; reporter: 7TFP
Summary of the method: as §1

## OC1CCCCC1N1CCC(c2ccccc2)CC1 (stereo not given)
DLD1 [1]
  cell viability: 0.98 ± 0.0042
HCT116
  cell viability: 0.922 ± 0.069
SW480 [2]
  cell viability: 1.04 ± 0.021
DLD1 [3]
  TCF/Wnt firefly luciferase reporter signal: 0.867 ± 0.1
SW480 [4]
  TCF/Wnt firefly luciferase reporter signal: 0.92 ± 0.022

## C[C@]12CC[C@H]3[C@@H](CC[C@]4(O)C[C@@H](O)CC[C@]34C=O)[C@@]1(O)CC[C@@H]2C1=CC(=O)OC1
DLD1 [1]
  cell viability: 0.579 ± 0.021
HCT116
  cell viability: 0.502 ± 0.12
SW480 [2]
  cell viability: 0.746 ± 0.046
DLD1 [3]
  TCF/Wnt firefly luciferase reporter signal: 0.226 ± 0.12
SW480 [4]
  TCF/Wnt firefly luciferase reporter signal: 0.58 ± 0.054

## C=CCC1(C(C)CCC)C(=O)NC(=S)NC1=O (stereo not given)
DLD1 [1]
  cell viability: 1.03 ± 0.076
HCT116
  cell viability: 1.18 ± 0.23
SW480 [2]
  cell viability: 0.951 ± 0.0028
DLD1 [3]
  TCF/Wnt firefly luciferase reporter signal: 1.02 ± 0.035
SW480 [4]
  TCF/Wnt firefly luciferase reporter signal: 0.794 ± 0.011

## CC1(C)C(=O)C=C[C@@]2(C)C1=C(O)C(=O)[C@]1(C)[C@@H]2CC[C@@]2(C)[C@H](c3ccoc3)C[C@H]3O[C@]321
DLD1 [1]
  cell viability: 0.925 ± 0.029
HCT116
  cell viability: 1.13 ± 0.057
SW480 [2]
  cell viability: 0.91 ± 0.034
DLD1 [3]
  TCF/Wnt firefly luciferase reporter signal: 0.986 ± 0.062
SW480 [4]
  TCF/Wnt firefly luciferase reporter signal: 1.02 ± 0.055

## O=c1[nH]c2ccccc2n1CCCN1CCC(n2c(=O)[nH]c3cc(Cl)ccc32)CC1 [Domperidone]
DLD1 [1]
  cell viability: 0.898 ± 0.1
HCT116
  cell viability: 0.83 ± 0.042
SW480 [2]
  cell viability: 0.94 ± 0.063
DLD1 [3]
  TCF/Wnt firefly luciferase reporter signal: 0.997 ± 0.09
SW480 [4]
  TCF/Wnt firefly luciferase reporter signal: 0.814 ± 0.071

## c1ccc2nc(N3CCNCC3)ccc2c1
DLD1 [1]
  cell viability: 0.9935 ± 0.0092
HCT116
  cell viability: 1.02 ± 0.081
SW480 [2]
  cell viability: 0.974 ± 0.025
DLD1 [3]
  TCF/Wnt firefly luciferase reporter signal: 1.02 ± 0.15
SW480 [4]
  TCF/Wnt firefly luciferase reporter signal: 0.932 ± 0.028

## CC([C@H](O)c1ccccc1)N(C)C (stereo not given in full)
DLD1 [1]
  cell viability: 0.991 ± 0.0014
HCT116
  cell viability: 1.015 ± 0.0071
SW480 [2]
  cell viability: 0.966 ± 0.091
DLD1 [3]
  TCF/Wnt firefly luciferase reporter signal: 0.915 ± 0.09
SW480 [4]
  TCF/Wnt firefly luciferase reporter signal: 0.975 ± 0.05

## CN1[C@@H]2CC[C@H]1C[C@@H](OC(=O)[C@H](CO)c1ccccc1)C2
DLD1 [1]
  cell viability: 1.06 ± 0.14
HCT116
  cell viability: 1.09
SW480 [2]
  cell viability: 1 ± 0.086
DLD1 [3]
  TCF/Wnt firefly luciferase reporter signal: 0.974 ± 0.11
SW480 [4]
  TCF/Wnt firefly luciferase reporter signal: 1.05 ± 0.028

## COc1cc2c(cc1OC)[C@H](C)NCC2
DLD1 [1]
  cell viability: 0.962 ± 0.044
HCT116
  cell viability: 0.96 ± 0.13
SW480 [2]
  cell viability: 0.9455 ± 0.00071
DLD1 [3]
  TCF/Wnt firefly luciferase reporter signal: 1.06 ± 0.085
SW480 [4]
  TCF/Wnt firefly luciferase reporter signal: 1.07 ± 0.014

## C=C[C@H]1CN2CC[C@H]1C[C@@H]2[C@@H](O)c1ccnc2ccccc12
DLD1 [1]
  cell viability: 1.02 ± 0.055
HCT116
  cell viability: 0.963 ± 0.021
SW480 [2]
  cell viability: 0.984 ± 0.023
DLD1 [3]
  TCF/Wnt firefly luciferase reporter signal: 1.03 ± 0.028
SW480 [4]
  TCF/Wnt firefly luciferase reporter signal: 0.926 ± 0.014

## COP(=O)(OC)OC=C(Cl)Cl
DLD1 [1]
  cell viability: 1.05 ± 0.014
HCT116
  cell viability: 0.94 ± 0.099
SW480 [2]
  cell viability: 0.994 ± 0.037
DLD1 [3]
  TCF/Wnt firefly luciferase reporter signal: 1.04 ± 0.18
SW480 [4]
  TCF/Wnt firefly luciferase reporter signal: 1.03 ± 0.028

## CN1CCc2cc3c(cc2[C@H]1[C@@H]1OC(=O)c2c1ccc1c2OCO1)OCO3
DLD1 [1]
  cell viability: 1.06 ± 0.014
HCT116
  cell viability: 1.07 ± 0.13
SW480 [2]
  cell viability: 1.05 ± 0.05
DLD1 [3]
  TCF/Wnt firefly luciferase reporter signal: 0.9 ± 0.011
SW480 [4]
  TCF/Wnt firefly luciferase reporter signal: 1.045 ± 0.0071

## CC[N+]1(C)CCCC(OC(=O)C(O)(c2ccccc2)c2ccccc2)C1 (stereo not given)
DLD1 [1]
  cell viability: 0.945 ± 0.0014
HCT116
  cell viability: 0.949 ± 0.087
SW480 [2]
  cell viability: 0.933 ± 0.091
DLD1 [3]
  TCF/Wnt firefly luciferase reporter signal: 0.857 ± 0.0071
SW480 [4]
  TCF/Wnt firefly luciferase reporter signal: 0.958 ± 0.06

## CCC(=O)O[C@H]1CC[C@H]2[C@@H]3CCC4=CC(=O)CC[C@]4(C)[C@H]3CC[C@]12C
DLD1 [1]
  cell viability: 1.02 ± 0.045
HCT116
  cell viability: 0.894 ± 0.06
SW480 [2]
  cell viability: 1 ± 0.012
DLD1 [3]
  TCF/Wnt firefly luciferase reporter signal: 0.994 ± 0.17
SW480 [4]
  TCF/Wnt firefly luciferase reporter signal: 0.99 ± 0.013

## FC(F)(F)c1cccc(N2CCNCC2)c1
DLD1 [1]
  cell viability: 1.04 ± 0.13
HCT116
  cell viability: 1.05 ± 0.086
SW480 [2]
  cell viability: 1.02 ± 0.014
DLD1 [3]
  TCF/Wnt firefly luciferase reporter signal: 0.943 ± 0.015
SW480 [4]
  TCF/Wnt firefly luciferase reporter signal: 1.02 ± 0.045

## CC[C@@]1(O)C[C@H](O[C@H]2C[C@H](N(C)C)[C@H](O[C@H]3C[C@@H]4O[C@H]5CC(=O)[C@H](C)O[C@H]5O[C@@H]4[C@H](C)O3)[C@H](C)O2)c2c(cc3c(c2O)C(=O)c2c(O)ccc(O)c2C3=O)[C@H]1C(=O)OC [Cinerubin-B]
DLD1 [1]
  cell viability: 1.04 ± 0.12
HCT116
  cell viability: 0.993 ± 0.067
SW480 [2]
  cell viability: 1.01 ± 0.028
DLD1 [3]
  TCF/Wnt firefly luciferase reporter signal: 0.991 ± 0.15
SW480 [4]
  TCF/Wnt firefly luciferase reporter signal: 1.07 ± 0.028

## CCCC(C)C1(CC)C(=O)NC(=O)NC1=O (stereo not given)
DLD1 [1]
  cell viability: 1 ± 0.079
HCT116
  cell viability: 0.981 ± 0.02
SW480 [2]
  cell viability: 0.978 ± 0.0014
DLD1 [3]
  TCF/Wnt firefly luciferase reporter signal: 0.948 ± 0.018
SW480 [4]
  TCF/Wnt firefly luciferase reporter signal: 0.933 ± 0.11

## C[C@@H]1C[C@@H]([C@H](O)CC2CC(=O)NC(=O)C2)C(=O)[C@@H](C)C1
DLD1 [1]
  cell viability: 0.892 ± 0.059
HCT116
  cell viability: 0.5955 ± 0.0035
SW480 [2]
  cell viability: 0.967 ± 0.076
DLD1 [3]
  TCF/Wnt firefly luciferase reporter signal: 0.387 ± 0.088
SW480 [4]
  TCF/Wnt firefly luciferase reporter signal: 0.665 ± 0.15

## COc1cc2c(c3oc4cccc(O)c4c(=O)c13)[C@@H]1C=CO[C@@H]1O2 [Sterigmatocystin]
DLD1 [1]
  cell viability: 1.1 ± 0.16
HCT116
  cell viability: 1.17 ± 0.014
SW480 [2]
  cell viability: 1.08 ± 0.057
DLD1 [3]
  TCF/Wnt firefly luciferase reporter signal: 0.845 ± 0.25
SW480 [4]
  TCF/Wnt firefly luciferase reporter signal: 0.902 ± 0.077

## C=C(C)[C@@H]1CC[C@]2(C(=O)O[C@@H]3O[C@H](CO[C@@H]4O[C@H](CO)[C@@H](O[C@@H]5O[C@@H](C)[C@H](O)[C@@H](O)[C@H]5O)[C@H](O)[C@H]4O)[C@@H](O)[C@H](O)[C@H]3O)CC[C@]3(C)[C@H](C[C@H]4OC(=O)C[C@@H](O)[C@]5(C)[C@@H]4[C@@]3(C)CC[C@H]5C(=C)C)[C@@H]12 [Chiisanoside (5)]
DLD1 [1]
  cell viability: 0.873 ± 0.16
HCT116
  cell viability: 0.958 ± 0.074
SW480 [2]
  cell viability: 0.945 ± 0.059
DLD1 [3]
  TCF/Wnt firefly luciferase reporter signal: 0.817 ± 0.059
SW480 [4]
  TCF/Wnt firefly luciferase reporter signal: 0.948 ± 0.12

## CC(=O)O[C@@H]1CC2C(C)(C)[C@H](O)C=C[C@]2(C)C2CC[C@]3(C)C(=CC(=O)O[C@H]3c3ccoc3)[C@@]21C (stereo partly drawn) [3-alpha-HYDROXYDEOXYGEDININ]
DLD1 [1]
  cell viability: 1.08 ± 0.092
HCT116
  cell viability: 1.11 ± 0.014
SW480 [2]
  cell viability: 1.08 ± 0.11
DLD1 [3]
  TCF/Wnt firefly luciferase reporter signal: 1.04 ± 0.097
SW480 [4]
  TCF/Wnt firefly luciferase reporter signal: 0.943 ± 0.076

## COC1=C[C@]23CCCN2CCc2cc4c(cc2[C@@H]3[C@@H]1O)OCO4
DLD1 [1]
  cell viability: 0.98 ± 0.14
HCT116
  cell viability: 1.01 ± 0.035
SW480 [2]
  cell viability: 1.01 ± 0.021
DLD1 [3]
  TCF/Wnt firefly luciferase reporter signal: 0.997 ± 0.32
SW480 [4]
  TCF/Wnt firefly luciferase reporter signal: 0.953 ± 0.067

## C[N+]1(C)[C@@H]2C[C@@H](OC(=O)[C@H](CO)c3ccccc3)C[C@H]1[C@@H]1O[C@@H]12
DLD1 [1]
  cell viability: 1.09 ± 0.021
HCT116
  cell viability: 0.971 ± 0.069
SW480 [2]
  cell viability: 1.035 ± 0.0071
DLD1 [3]
  TCF/Wnt firefly luciferase reporter signal: 0.9885 ± 0.005
SW480 [4]
  TCF/Wnt firefly luciferase reporter signal: 1.085 ± 0.0071

## O=C1C=C2C(=CCOC2O)O1 (stereo not given)
DLD1 [1]
  cell viability: 0.883 ± 0.19
HCT116
  cell viability: 0.606 ± 0.2
SW480 [2]
  cell viability: 0.9575 ± 0.0064
DLD1 [3]
  TCF/Wnt firefly luciferase reporter signal: 0.993 ± 0.18
SW480 [4]
  TCF/Wnt firefly luciferase reporter signal: 0.499 ± 0.025

## CC(C)=CCC[C@]1(C)C=Cc2c(O)c3c(c(CC=C(C)C)c2O1)O[C@]12C(=C[C@@H]4C[C@H]1C(C)(C)O[C@@]2(C/C=C(/C)C(N)=O)C4=O)C3=O
DLD1 [1]
  cell viability: 0.976 ± 0.049
HCT116
  cell viability: 0.9335 ± 0.00071
SW480 [2]
  cell viability: 1.03 ± 0.021
DLD1 [3]
  TCF/Wnt firefly luciferase reporter signal: 0.947 ± 0.011
SW480 [4]
  TCF/Wnt firefly luciferase reporter signal: 0.895 ± 0.1

## CN1C(=O)CCS(=O)(=O)C1c1ccc(Cl)cc1 (stereo not given)
DLD1 [1]
  cell viability: 1.01 ± 0.033
HCT116
  cell viability: 1.02 ± 0.014
SW480 [2]
  cell viability: 0.946 ± 0.15
DLD1 [3]
  TCF/Wnt firefly luciferase reporter signal: 0.984 ± 0.023
SW480 [4]
  TCF/Wnt firefly luciferase reporter signal: 1.04 ± 0.093

## CCC(C)C(=O)O[C@@H]1C[C@@]2(C)[C@H](c3ccoc3)OC(=O)CC23OC2(C)O[C@]14[C@]1(C)[C@@H](CC(=O)OC)C5(C)CC1(O)[C@](O)(C5OC(=O)C1(C)OC1C)[C@@H](OC(C)=O)[C@]34O2 (stereo not given in full)
DLD1 [1]
  cell viability: 0.972 ± 0.027
HCT116
  cell viability: 0.961 ± 0.11
SW480 [2]
  cell viability: 1 ± 0.013
DLD1 [3]
  TCF/Wnt firefly luciferase reporter signal: 1.04 ± 0.014
SW480 [4]
  TCF/Wnt firefly luciferase reporter signal: 0.928 ± 0.19
